Test results taken from PubChem BioAssay AID1159577 (Broad Institute, 2015).
In all, about 1,300 compounds went through this assay and about 240 (18%) were called active. Not shown: some 8% with an inconclusive outcome. How the calls were made is not given here. A selection follows. Entries with a potency or affinity are not part of this list.

Experiment: toxicity to human hepatoma HepG2 cells – cell-based, cherry-picked samples, cytotoxicity control, dose response (AID 1159577);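 further: 0% = neutral control wells and -100% = positive control wells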
Conditions: HepG2 cytotoxicity counterscreen, plate reader; series mostly up to 19.5 µM; activity change, negative = cytotoxicity: at the top concentration

Row | SMILES | activity change, negative = cytotoxicity
1 | CCCN(C)C[C@@H]1Oc2cc(C#Cc3cccnc3)ccc2S(=O)(=O)N([C@@H](C)CO)C[C@H]1C | 10.7% (inactive)
2 | COc1ccc2c3c([nH]c2c1)[C@H](CO)N(Cc1cc(F)ccc1F)CC31CCN(C(=O)C2CCC2)CC1 | 8.9% (inactive)
3 | C[C@H](CO)N1C[C@H](C)[C@H](CN(C)C(=O)NC2CCCCC2)OCc2ccccc2-c2c(n(C)c3ccccc23)C1=O | 8.48% (inactive)
4 | CO[C@H]1CN(C)C(=O)c2cc(NC(=O)c3ccccc3F)ccc2OC[C@H](C)N(C(=O)c2ccccc2F)C[C@H]1C | -15.7% (inactive)
5 | CCC(=O)N1CC2(C1)CN(Cc1cccc(Cl)c1)[C@H](CO)c1c2c2ccc(OC)cc2n1C | 0.885% [at 21 µM] (inactive)
6 | N#C[C@@H]1[C@H](c2ccccc2-c2ccccc2F)[C@H](CO)N1C(=O)C1CCOCC1 | -0.432% (inactive)
7 | N#C[C@@H]1[C@@H](c2ccccc2C2=CCCC2)[C@@H](CO)N1C(=O)NC1CCCC1 | 1.93% (inactive)
8 | CN(C)C(=O)c1cccc(-c2cccc(-c3nc(C(=O)NC4CCCCC4)cc4c3[C@@H](CCO)N([S@](=O)C(C)(C)C)C4)c2)c1 | -15.1% [at 21 µM] (inactive)
9 | COc1cccc(CNC(=O)c2cc3c(c(-c4cccc(-c5ccncc5)c4)n2)[C@H](CCO)N([S@@](=O)C(C)(C)C)C3)c1 | 15.6% (inactive)
10 | CC(C)(C)S(=O)N1Cc2cc(C(=O)NCc3ccc(Oc4ccccc4)cc3)nc(-c3cccc(-c4cccc(F)c4)c3)c2[C@@H]1CCO (stereo partly drawn) | 6.7% (inactive)
11 | COc1cccc(-c2cccc(-c3nc(C(=O)NCc4ccc(Oc5ccccc5)cc4)cc4c3[C@@H](CCO)N(S(=O)C(C)(C)C)C4)c2)c1 (stereo partly drawn) | 17.5% (inactive)
12 | C[C@H]1CN([C@@H](C)CO)C(=O)c2c(c3ccccc3n2C)-c2ccccc2CO[C@H]1CN(C)S(=O)(=O)c1ccc(C(F)(F)F)cc1 | -0.676% [at 21 µM] (inactive)
13 | COCC(=O)N1[C@H](C#N)[C@@H](c2ccccc2-c2ccccc2)[C@H]1CO | -10.6% (inactive)
14 | COc1ccc2c3c(n(C)c2c1)[C@@H](CO)N(C(=O)c1ccc(F)cc1)CC31CN(C(=O)Nc2ccc(F)cc2)C1 | 25.7% (inactive)
15 | COc1ccc(C#Cc2ccc3c(c2)O[C@@H](CN(C)C(=O)Nc2cccc(OC)c2)[C@@H](C)CN([C@H](C)CO)S3(=O)=O)cc1 | -22.3% (inactive)
16 | O=C(c1ccccn1)N1CC2(C1)[C@@H](c1ccccc1)[C@H](CO)N2Cc1ccc(Cl)cc1 | 6.35% (inactive)
17 | COc1ccc(C#Cc2ccc([C@H]3[C@H]4CN(C(=O)c5ccc(F)cc5)CC(=O)N4[C@H]3CO)cc2)cc1 | -5.36% (inactive)

Row | SMILES | activity change, negative = cytotoxicity
18 | C[C@H](CO)N1C[C@H](C)[C@@H](CN(C)C(=O)Nc2ccc(F)cc2)OCc2ccccc2-c2c(n(C)c3ccccc23)C1=O | -5.84% [at 21 µM] (inactive)
19 | CCC(=O)N1CC2(C1)CN(C(=O)Nc1ccccc1F)[C@H](CO)c1[nH]c3cc(OC)ccc3c12 | 30.1% (inactive)
20 | COc1ccc2c3c([nH]c2c1)[C@@H](CO)N(C(=O)Cc1ccccc1)CC31CCN(C(=O)Cc2ccccc2)CC1 | -4.6% (inactive)
21 | COc1ccc2c3c([nH]c2c1)[C@@H](CO)N(C(=O)c1cccc(F)c1)CC31CCN(C(=O)c2ccccc2)CC1 | -4.87% (inactive)
22 | CCC(=O)N1CC2(CCN(C(=O)Nc3ccccc3F)CC2)c2c([nH]c3cc(OC)ccc23)[C@H]1CO | -3.9% (inactive)
23 | COc1cccc(-c2ccc3c(c2)[C@@H]2[C@@H](CCN2C(=O)C2CCCC2)[C@H](CO)N3)c1 | -7.28% (inactive)
24 | CN(C)c1ccc2c(c1)[C@@H]1C[C@@H](CC(=O)N3CCc4ccccc4C3)O[C@@H](CO)[C@@H]1O2 | 25.9% (inactive)
25 | O=C(c1ccc(F)cc1)N1CC(=O)N2[C@H](CO)[C@H](c3ccc(C#Cc4ccc(F)cc4)cc3)[C@H]2C1 | -19.2% (inactive)
26 | CCC(=O)N1CCC2(CC1)CN(Cc1cc(F)ccc1F)[C@@H](CO)c1[nH]c3cc(OC)ccc3c12 | 14.9% (inactive)
27 | COc1cccc(C#Cc2ccc([C@@H]3[C@@H](C#N)N(C(=O)C4CCCCC4)[C@H]3CO)cc2)c1 | -18.6% (inactive)
28 | COc1ccccc1C#Cc1ccc([C@H]2[C@@H](C#N)N(C(=O)C3CCCCC3)[C@H]2CO)cc1 | -30.5% (inactive)
29 | COc1cccc(C#Cc2ccc([C@H]3[C@@H](C#N)N(C(=O)C4CCCC4)[C@@H]3CO)cc2)c1 | -17.4% (inactive)
30 | COc1ccccc1C#Cc1ccc([C@@H]2[C@H](C#N)N(C(=O)C3CCCC3)[C@H]2CO)cc1 | -10.7% (inactive)
31 | COCC(=O)N1CC2(C1)CN(Cc1ccccc1F)[C@@H](CO)c1[nH]c3cc(OC)ccc3c12 | 25.2% [at 21 µM] (inactive)
32 | C[C@H](CO)N1C[C@H](C)[C@@H](CN(C)C(=O)C2CCCCC2)Oc2ncc(/C=C/c3ccccc3)cc2C1=O | 16.2% (inactive)
33 | O=C(C[C@H]1C=C[C@H](NC(=O)Cc2ccccn2)[C@H](CO)O1)NCCc1ccccc1 | 18.1% (inactive)
